Experiment [1] has as its target Leukocyte tyrosine kinase receptor (Homo sapiens) (UniProt P29376). The settings on record: at 1 µM.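 Also: each value is the mean inhibition of LTK.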
The target in experiment [2] is Tyrosine-protein kinase Lyn (Homo sapiens) (UniProt P07948). To be noted: at 0.1 µM.
For experiment [3] the target is unchanged. To be noted: at 1 µM.
Experiment [4] shares this target. To be noted: at 0.1 µM. The source holds these as a separate data set.
Experiment [5] shares this target. The settings on record: at 1 µM. This is another data set of the same source.
For experiment [6], the target named is T1, Tyrosine-protein kinase Mer (Homo sapiens) (UniProt Q12866).
T1 sequence (whole entry): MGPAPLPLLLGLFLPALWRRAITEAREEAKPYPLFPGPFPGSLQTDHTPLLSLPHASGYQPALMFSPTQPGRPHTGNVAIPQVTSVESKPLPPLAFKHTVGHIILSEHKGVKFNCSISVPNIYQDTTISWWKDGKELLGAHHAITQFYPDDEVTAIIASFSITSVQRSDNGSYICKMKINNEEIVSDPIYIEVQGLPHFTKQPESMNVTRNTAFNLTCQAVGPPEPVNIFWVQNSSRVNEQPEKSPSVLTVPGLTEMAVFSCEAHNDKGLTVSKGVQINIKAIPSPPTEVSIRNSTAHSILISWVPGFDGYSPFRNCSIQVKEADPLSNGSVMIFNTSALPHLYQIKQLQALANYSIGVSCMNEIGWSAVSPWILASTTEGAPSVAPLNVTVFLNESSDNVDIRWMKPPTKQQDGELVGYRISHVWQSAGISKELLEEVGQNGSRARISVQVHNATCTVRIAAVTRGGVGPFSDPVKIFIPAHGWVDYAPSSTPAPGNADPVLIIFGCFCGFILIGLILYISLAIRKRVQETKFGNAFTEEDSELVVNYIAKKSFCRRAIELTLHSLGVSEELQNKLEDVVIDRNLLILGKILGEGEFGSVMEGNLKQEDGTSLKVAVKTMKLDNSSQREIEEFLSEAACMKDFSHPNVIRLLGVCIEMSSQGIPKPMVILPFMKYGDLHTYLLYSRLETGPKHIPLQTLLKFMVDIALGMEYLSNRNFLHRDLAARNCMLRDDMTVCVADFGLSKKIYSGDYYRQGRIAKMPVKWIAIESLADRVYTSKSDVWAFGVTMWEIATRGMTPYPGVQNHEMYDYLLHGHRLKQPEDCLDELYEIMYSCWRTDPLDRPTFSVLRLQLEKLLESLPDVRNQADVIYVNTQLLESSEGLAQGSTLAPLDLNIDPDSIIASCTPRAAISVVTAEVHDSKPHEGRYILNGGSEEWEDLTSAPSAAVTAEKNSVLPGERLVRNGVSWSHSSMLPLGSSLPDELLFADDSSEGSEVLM
The settings on record: at 0.1 µM.

Experiment [7] concerns the target T1, Tyrosine-protein kinase Mer (Homo sapiens). The settings on record: at 1 µM.
In experiment [8] the target is Hepatocyte growth factor receptor (Homo sapiens) (UniProt P08581). To be noted: at 0.1 µM.
Experiment [9] shares this target. The settings on record: at 1 µM.
For experiment [10], the target named is T2, Muscle, skeletal receptor tyrosine-protein kinase (Homo sapiens) (UniProt O15146).
T2 sequence (whole entry): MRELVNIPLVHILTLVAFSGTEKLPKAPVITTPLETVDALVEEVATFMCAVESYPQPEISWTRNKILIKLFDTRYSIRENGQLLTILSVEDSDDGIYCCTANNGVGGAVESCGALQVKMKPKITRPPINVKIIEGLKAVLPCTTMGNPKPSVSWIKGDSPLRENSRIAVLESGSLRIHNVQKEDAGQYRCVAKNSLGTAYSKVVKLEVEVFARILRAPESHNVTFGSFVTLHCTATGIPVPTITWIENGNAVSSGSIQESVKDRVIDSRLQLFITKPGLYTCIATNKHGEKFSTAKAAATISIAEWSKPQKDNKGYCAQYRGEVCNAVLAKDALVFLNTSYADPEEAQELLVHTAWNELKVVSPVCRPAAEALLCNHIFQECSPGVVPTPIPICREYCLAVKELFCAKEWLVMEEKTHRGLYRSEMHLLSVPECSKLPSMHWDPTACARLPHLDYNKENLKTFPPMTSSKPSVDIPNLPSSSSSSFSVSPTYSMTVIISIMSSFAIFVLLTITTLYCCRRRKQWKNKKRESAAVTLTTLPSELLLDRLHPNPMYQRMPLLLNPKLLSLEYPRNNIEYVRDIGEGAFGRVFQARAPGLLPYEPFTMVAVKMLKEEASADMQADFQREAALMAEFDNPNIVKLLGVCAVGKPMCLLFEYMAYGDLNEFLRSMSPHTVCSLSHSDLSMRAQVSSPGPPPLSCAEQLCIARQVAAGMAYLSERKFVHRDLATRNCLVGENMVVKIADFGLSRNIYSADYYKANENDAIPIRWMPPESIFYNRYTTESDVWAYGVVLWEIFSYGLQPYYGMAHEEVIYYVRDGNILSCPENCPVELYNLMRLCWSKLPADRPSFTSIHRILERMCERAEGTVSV
The settings on record: at 0.1 µM.

Experiment [11] has as its target T2, Muscle, skeletal receptor tyrosine-protein kinase (Homo sapiens). The settings on record: at 1 µM.
In experiment [12] the target is Platelet-derived growth factor receptor alpha (Homo sapiens) (UniProt P16234). The settings on record: at 0.1 µM.
Sequence of Platelet-derived growth factor receptor alpha (Homo sapiens) (P16234 whole entry): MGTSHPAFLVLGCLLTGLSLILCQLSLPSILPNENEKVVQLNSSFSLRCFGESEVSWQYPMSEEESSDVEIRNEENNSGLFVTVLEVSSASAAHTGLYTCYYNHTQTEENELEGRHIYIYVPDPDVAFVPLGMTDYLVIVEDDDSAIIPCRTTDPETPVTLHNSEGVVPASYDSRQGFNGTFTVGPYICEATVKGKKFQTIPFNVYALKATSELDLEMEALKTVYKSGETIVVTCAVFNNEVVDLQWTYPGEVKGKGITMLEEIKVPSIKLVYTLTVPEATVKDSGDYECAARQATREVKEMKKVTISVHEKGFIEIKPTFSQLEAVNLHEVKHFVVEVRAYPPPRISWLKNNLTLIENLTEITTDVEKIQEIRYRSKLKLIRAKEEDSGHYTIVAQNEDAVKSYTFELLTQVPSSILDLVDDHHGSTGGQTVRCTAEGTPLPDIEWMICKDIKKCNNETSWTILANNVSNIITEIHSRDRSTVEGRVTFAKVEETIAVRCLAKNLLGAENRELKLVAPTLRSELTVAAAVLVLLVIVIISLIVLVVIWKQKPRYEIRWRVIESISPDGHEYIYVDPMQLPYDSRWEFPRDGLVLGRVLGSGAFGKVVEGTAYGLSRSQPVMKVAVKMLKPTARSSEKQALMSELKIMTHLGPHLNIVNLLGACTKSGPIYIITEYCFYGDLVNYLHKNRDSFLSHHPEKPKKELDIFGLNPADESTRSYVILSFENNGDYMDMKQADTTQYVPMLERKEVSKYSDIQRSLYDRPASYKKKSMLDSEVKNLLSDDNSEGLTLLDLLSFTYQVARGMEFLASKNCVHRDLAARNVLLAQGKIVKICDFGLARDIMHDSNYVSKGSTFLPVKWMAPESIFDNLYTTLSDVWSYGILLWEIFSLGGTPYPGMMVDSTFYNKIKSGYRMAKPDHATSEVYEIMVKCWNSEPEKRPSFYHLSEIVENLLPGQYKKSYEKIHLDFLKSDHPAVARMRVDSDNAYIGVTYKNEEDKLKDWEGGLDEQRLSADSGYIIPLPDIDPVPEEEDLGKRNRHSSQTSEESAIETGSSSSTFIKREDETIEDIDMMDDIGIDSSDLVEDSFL
Experiment [13] shares this target. To be noted: at 1 µM.
Experiment [14] has as its system Platelet-derived growth factor receptor alpha (Homo sapiens), P16234 [D842V]. The settings on record: at 0.1 µM.
Experiment [15] shares this test system. To be noted: at 1 µM.
Experiment [16] concerns Platelet-derived growth factor receptor alpha (Homo sapiens), P16234 [T674I]. The settings on record: at 0.1 µM.
The test system is the same in experiment [17]. To be noted: at 1 µM.
The test system of experiment [18] is Platelet-derived growth factor receptor alpha (Homo sapiens), P16234 [V561D]. The settings on record: at 0.1 µM.
Sequence of Platelet-derived growth factor receptor alpha (Homo sapiens), P16234 [V561D] (P16234 whole entry V561D): as the sequence (P16234 whole entry) above, with V561D counted along it
Experiment [19] shares this test system. To be noted: at 1 µM.
Experiment [20] addresses Platelet-derived growth factor receptor beta (Homo sapiens) (UniProt P09619). To be noted: at 0.1 µM.

Sequence of Platelet-derived growth factor receptor beta (Homo sapiens) (P09619 whole entry): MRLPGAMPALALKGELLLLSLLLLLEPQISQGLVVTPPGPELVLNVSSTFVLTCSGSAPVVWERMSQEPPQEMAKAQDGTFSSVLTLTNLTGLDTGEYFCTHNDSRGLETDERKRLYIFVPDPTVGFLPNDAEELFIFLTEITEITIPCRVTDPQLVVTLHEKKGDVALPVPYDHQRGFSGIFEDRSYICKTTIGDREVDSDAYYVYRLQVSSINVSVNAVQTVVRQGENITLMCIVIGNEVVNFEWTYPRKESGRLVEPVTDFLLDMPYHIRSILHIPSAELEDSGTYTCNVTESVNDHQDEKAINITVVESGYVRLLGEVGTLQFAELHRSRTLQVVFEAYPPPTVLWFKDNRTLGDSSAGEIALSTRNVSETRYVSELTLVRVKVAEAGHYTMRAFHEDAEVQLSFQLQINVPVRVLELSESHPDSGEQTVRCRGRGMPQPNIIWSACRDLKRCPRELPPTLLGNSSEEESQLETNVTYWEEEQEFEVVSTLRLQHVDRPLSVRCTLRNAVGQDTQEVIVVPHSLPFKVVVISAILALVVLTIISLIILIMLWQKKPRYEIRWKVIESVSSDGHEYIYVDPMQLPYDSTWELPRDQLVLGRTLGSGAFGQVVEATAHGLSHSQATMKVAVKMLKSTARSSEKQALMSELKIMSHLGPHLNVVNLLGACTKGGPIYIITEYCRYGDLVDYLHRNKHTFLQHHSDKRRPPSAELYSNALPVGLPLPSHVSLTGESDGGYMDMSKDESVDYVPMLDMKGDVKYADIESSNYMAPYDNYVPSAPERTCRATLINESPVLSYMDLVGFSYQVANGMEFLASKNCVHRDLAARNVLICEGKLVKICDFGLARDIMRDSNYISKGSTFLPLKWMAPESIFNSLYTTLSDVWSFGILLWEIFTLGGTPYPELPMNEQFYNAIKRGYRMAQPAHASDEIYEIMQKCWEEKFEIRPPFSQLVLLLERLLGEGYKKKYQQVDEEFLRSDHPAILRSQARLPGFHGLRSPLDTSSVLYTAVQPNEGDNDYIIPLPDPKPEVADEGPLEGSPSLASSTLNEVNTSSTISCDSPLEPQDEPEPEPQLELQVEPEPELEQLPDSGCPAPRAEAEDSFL
Sequence of Platelet-derived growth factor receptor alpha (Homo sapiens), P16234 [D842V] (P16234 whole entry D842V): as the sequence (P16234 whole entry) above, with D842V counted along it
Sequence of Tyrosine-protein kinase Lyn (Homo sapiens) (P07948 2-512 limits assumed): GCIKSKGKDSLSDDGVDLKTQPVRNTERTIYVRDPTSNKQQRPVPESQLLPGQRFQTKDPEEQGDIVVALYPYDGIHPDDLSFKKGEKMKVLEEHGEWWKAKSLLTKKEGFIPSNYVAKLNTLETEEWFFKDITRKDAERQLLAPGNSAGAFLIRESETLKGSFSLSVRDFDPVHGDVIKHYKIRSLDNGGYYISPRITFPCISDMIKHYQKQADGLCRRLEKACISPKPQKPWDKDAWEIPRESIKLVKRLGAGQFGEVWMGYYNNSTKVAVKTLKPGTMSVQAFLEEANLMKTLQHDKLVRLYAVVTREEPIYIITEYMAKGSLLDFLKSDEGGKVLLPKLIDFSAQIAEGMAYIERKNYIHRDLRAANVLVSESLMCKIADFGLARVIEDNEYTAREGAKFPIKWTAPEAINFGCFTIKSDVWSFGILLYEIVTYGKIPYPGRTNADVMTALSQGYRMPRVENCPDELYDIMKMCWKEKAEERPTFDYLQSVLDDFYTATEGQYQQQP

As usually defined, the inhibition is the drop in the measured response relative to a control, in per cent. As to `O=C(Nc1n[nH]c2nc(-c3ccco3)ccc12)C1CC1`, the inhibition in experiment [1] is 1.2%; in [2], 2.83%; in experiment [3], 4.01%; in experiment [4] it was 1.47%; in experiment [5], 3.2%; in experiment [6], 2.01%. Moreover, the inhibition in experiment [7] was determined as 1.71%; in [8], 4.66%; in experiment [9], 5.26%; in [10], 5.75%; in [11], 7.97%; in experiment [12] it was 6.36%. The inhibition in [13] came out at 10.6%; in [14] it was 3.54%; in experiment [15], 6.18%; in experiment [16], 4.27%; in experiment [17], 6.36%; in experiment [18], 3.66%. Further, the inhibition was 7.73% in experiment [19] and 1.45% in experiment [20].

Regarding `Cc1ccc(C(=O)NC2CCC2)cc1-c1ccc(C(=O)NCC2CC2)cc1`, the inhibition in experiment [1] came to 2.04%; in experiment [2], 3.48%; in [3], 2.47%; in experiment [4], 2.55%; in experiment [5], 1.61%; in [6] it was 2.37%. Also, the inhibition in [7] is 6.88%; in experiment [8], 3.95%; in [9] it was 6.08%; in experiment [10] it was 2.41%; in experiment [11] it was 3.12%; in experiment [12], 1.47%. Moreover, the inhibition in [13] turned out to be 4.53%; in [14] it was 3.52%; in experiment [15] it was 0.66%; in experiment [16], 3.43%; in experiment [17], 3.17%; in experiment [18], 2.49%. Moreover, the figures for the inhibition in experiment [19] and in experiment [20] were 5.32% and -0.12%, respectively.

`C[C@@H](Oc1cc(-n2cnc3ccc(OC4CCN(C)CC4)cc32)sc1C(N)=O)c1ccccc1Cl`: the inhibition was 4.72% in experiment [1]; 3.54% in [2]; 6.86% in experiment [3]; 1.68% in experiment [4]; 5.6% in [5]; 2.77% in [6]. The inhibition in [7] turned out to be 9.07%; in [8], 7.84%; in [9], 5.01%; in experiment [10] it was 7.63%; in [11] it was 40.8%; in experiment [12], 29.3%. In addition, the inhibition in experiment [13] is 69%; in experiment [14], 10.5%; in [15], 53.6%; in experiment [16] it was 8.48%; in [17] it was 58%; in experiment [18] it was 14.5%. In addition, the inhibition in experiment [19] was 65%; in experiment [20], 26.3%.

Take `CS(=O)(=O)CCNCc1ccc(-c2ccc3ncnc(Nc4ccc(OCc5ccccc5)c(Br)c4)c3c2)o1`: the inhibition was 4.86% in experiment [1]; 4.6% in experiment [2]; 7.84% in experiment [3]; 2.75% in experiment [4]; 5.83% in experiment [5]; 2.91% in experiment [6]. In addition, the inhibition in experiment [7] is 13.9%; in experiment [8], 1.81%; in experiment [9] it was 6.53%; in experiment [10] it was 1.27%; in [11], -1.75%; in [12] it was 6.94%. Besides, the inhibition in experiment [13] stood at 12.7%; in experiment [14], 2.31%; in [15], 4.09%; in experiment [16], 2.28%; in [17] it was 5.56%; in [18] it was 3.03%. In addition, the inhibition in experiment [19] was 5.85%; in experiment [20], 3.75%.

Turning to `CCN(CC)Cc1ccc(Nc2nccc(-c3cnn4ncccc34)n2)cc1`, the inhibition is 9.98% in experiment [1]; 3.53% in experiment [2]; 11.8% in [3]; 2.02% in experiment [4]; 9.31% in experiment [5]; 2.93% in [6]. Also, the inhibition in experiment [7] came out at 9.85%; in experiment [8], 7.6%; in [9], 10.4%; in experiment [10], 6.42%; in experiment [11], 30.5%; in experiment [12], 17.5%. The inhibition amounted to 55.5% in experiment [13]; 10.1% in [14]; 51.1% in experiment [15]; 6.93% in experiment [16]; 34.9% in experiment [17]; 18% in experiment [18]. In addition, the figures for the inhibition in experiment [19] and in experiment [20] were 64.2% and 29.1%, respectively.

With `O=C1NC(=O)C(c2cccc(Cl)c2)=C1Nc1ccc(Cl)c(C(=O)O)c1`, the inhibition in experiment [1] came out at 2.96%; in experiment [2], 3.89%; in experiment [3], 4.02%; in experiment [4], 2.44%; in [5], 3.42%; in experiment [6], 1.12%. Further, the inhibition in experiment [7] was -0.64%; in experiment [8], 1.38%; in experiment [9], 3.65%; in experiment [10], 2.04%; in experiment [11], 3.32%; in [12] it was 5.36%. Further, the inhibition in [13] amounted to 9.61%; in experiment [14] it was 0.72%; in [15] it was 1.68%; in experiment [16], 6.92%; in experiment [17], 5.66%; in experiment [18] it was 2.77%. Moreover, the inhibition in experiment [19] amounted to 0.49%; in experiment [20] it was 1.55%.

Consider `CS(=O)(=O)CCNCc1cc(-c2cc3c(Nc4ccc(OCc5cccc(F)c5)c(Cl)c4)ncnc3s2)cs1`, for which the inhibition worked out at 6.25% in [1]; 5.45% in experiment [2]; 6.19% in [3]; 2.93% in experiment [4]; 6.07% in [5]; 4.4% in [6]. For the same compound, the inhibition in experiment [7] came to 8.06%; in [8], 7.8%; in [9], 6.72%; in [10], 2.43%; in experiment [11] it was 8.6%; in experiment [12] it was 9.29%. The inhibition in experiment [13] is 13.6%; in [14] it was 2.14%; in experiment [15], 4.9%; in experiment [16] it was 8.52%; in experiment [17] it was 11.1%; in [18] it was 4.52%. Also, the inhibition in experiment [19] was found to be 5.56%; in experiment [20], 4.84%.
